Rows were chosen to be rich in hits. Some 19% of all compounds tested hit in one or more screens of this group.
Pf growth 96h: Primary qHTS for delayed death inhibitors of the malarial parasite plastid, 96 hour incubation; P. falciparum luciferase reporter growth, 96 h; Potency, µM (titrated, usually from 28.7 µM), usual class: inhibitors; 320,000 compounds, 6.9% hits; AID 504834, 2011
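P. falciparum expressing integrated firefly luciferase grown in erythrocytes (2% hematocrit, 0.05% parasitemia final) with compounds for 96 hours at 37 C, 5% CO2. Growth inhibition read as loss of luminescence after adding luciferase detection reagent.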
Lassa entry inh: qHTS for Inhibitors of binding or entry into cells for Lassa Virus | Lassa virus pseudotype entry inhibition, cell reporter | 300,000 compounds, 1.2% hits | Potency, µM (doses to about 37.9 µM), hits mostly inhibitors | AID 540256, 2011; calls by dose curve; tested in HEK293 cells; note: nearly all actives have a fitted effect of over 50% in size
Marburg entry inh: qHTS for inhibitors of binding or entry into cells for Marburg Virus; Marburg virus pseudotyped entry inhibition, cell reporter; AID 540276, 2011; 300,000 compounds, 1.8% hits; Potency, µM (titrated, usually from 37.8 µM), hits mostly inhibitors; calls by dose curve; tested in HEK293 cells
Shiga inhibitor: A qHTS for Small Molecule Inhibitors of Shiga Toxin; inhibition, % at 38.7 µM; Vero cells, Shiga toxin protein synthesis inhibition reporter; 290,000 compounds, 9.2% hits; in the data active = inhibition mostly above about 28%, no sharp cut-off; inactive = mostly below about 43%
Pf growth 48h: Primary qHTS for delayed death inhibitors of the malarial parasite plastid, 48 hour incubation. AID 504832, 2011. P. falciparum luciferase growth in erythrocytes, 48 h. 310,000 compounds, 5.9% hits. Potency, µM (series often up to 28.7 µM), usual class: inhibitors
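Here the parasites carry a stable luciferase gene and grow inside erythrocytes in Albumax-based RPMI medium with compound for one erythrocytic cycle. Activity is scored as loss of luminescent signal.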
CHX counter: Cycloheximide Counterscreen for Small Molecule Inhibitors of Shiga Toxin | cell reporter, cycloheximide protein synthesis inhibition counterscreen | max response, % | 300,000 compounds, 12% hits | AID 2314, 2010; in the data active = max response mostly above about 13%, no sharp cut-off; inactive = mostly below about 14%; note: read at 38.3 µM for the half of the compounds with a filed dose
Numbers stand for hits; 0 = inactive; ? = inconclusive; - = not tested or not shown; + = active, no number; ! = not confirmed by another sample. Unless noted, calls come from the whole dose curve; as a rule, active = well fitted inhibition curve with a large enough effect; inconclusive = small, poorly fitted or top-dose-only effect, or another doubt; inactive = no such curve, though single readings can be large or run the other way.

SMILES	Pf growth 96h	Lassa entry inh	Marburg entry inh	Shiga inhibitor	Pf growth 48h	CHX counter
Cc1ccc2oc(C(=O)NCCCN3CCOCC3)c(C)c2c1	0	0	0	71	0	44
COc1ccc(NC(=S)Nc2ccccc2)cc1	0	-	-	0	0	0
CC(=O)c1ccc(N(C(=O)c2ccco2)C(C(=O)NC2CCCC2)c2ccc(N3CCOCC3)cc2)cc1 (stereo not drawn)	?	0	0	0	?	0
COc1ccc(CCNC(=O)CSc2nnc(CNC(=O)c3ccco3)o2)cc1OC	0	0	0	0	-	0
CC(=O)N(C)/C=C1\Sc2ccccc2C1=O	0	0	0	0	0	16.6
Cc1ccc(CSCc2ccc(C(=O)NC3CCCC3)o2)cc1	0	0	0	0	?	0
CN[C@@H](C)[C@@H](O)c1ccccc1	0	-	-	0	0	0
C#CCNC(=O)C1=C[C@@H](c2cn(C(C)=O)c3ccccc23)C[C@@H](OCc2ccc(CO)cc2)O1	6.57µM	-	-	0	8.28µM	0
CCC(C)(C)NC(=O)CN(C(=O)CNS(=O)(=O)c1ccc(C)cc1)c1ccc2c(c1)OCCO2	-	0	0	0	6.6µM	0
NC(=O)c1ccc(NC(=O)CN2CCOCC2)cc1	0	-	-	0	0	0
Cn1cc(S(=O)(=O)N2CCN(Cc3ccccc3)CC2)c(=O)n(C)c1=O	0	-	-	0	0	0
COc1ccc(CNc2nc3ccccc3n2CCN2CCOCC2)cc1	?	0	0	0	?	0
O=C(CCSCc1ccccc1Cl)NCc1cccs1	?	0	0	0	0	0
Cc1ccc(-c2csc3ncnc(Sc4nnc(CN5CCCCCC5=O)o4)c23)cc1	14.7µM	?	?	0	11.7µM	0
C=CCN(c1ccccc1)S(=O)(=O)c1cccc(C(=O)NC2CCC(O)CC2)c1 (stereo not drawn)	0	0	0	-	?	-
CCc1ccc(N(C(=O)CNC(=O)c2ccco2)C(C(=O)NC2CCCC2)c2ccncc2)cc1 (stereo not drawn)	0	0	0	0	0	0
O=C(NC1CCCC1)C(c1cccnc1)N(CCc1ccccc1)C(=O)c1ccco1 (stereo not drawn)	0	?	0	0	5.2µM	0
Cn1c(-c2ccc3c(c2)OCO3)cnc1N	?	0	0	0	0	13
CSc1nc(-c2ccccc2)nn1C(=O)c1ccccc1	0	0	0	0	0	14
C#CC(=O)N(c1ccc(OC)cc1OC)C(C(=O)NC1CCCC1)c1cccs1 (stereo not drawn)	0	?	?	0	0	0
O=C(C[N+]12CCN(CC1)CC2)NCCc1ccc(Cl)cc1Cl	0	0	0	0	0	0
Cc1ccc(C(=O)NC(NC(=S)Nc2ccc(S(N)(=O)=O)cc2)C(Cl)(Cl)Cl)cc1 (stereo not drawn)	0	0	0	0	0	0
COc1ccc2cc(C#N)c(SCC(=O)Nc3nonc3C)nc2c1	0	0	?	0	0	0
N#Cc1ccc(CSc2nc(N)cc(N)n2)cc1	0	0	0	0	0	7.9
COc1ccc(C(CNC(=O)c2cccc(S(=O)(=O)Nc3ccc(F)cc3)c2)N(C)C)cc1 (stereo not drawn)	9.3µM	0	?	-	12µM	-
SMILES	Pf growth 96h	Lassa entry inh	Marburg entry inh	Shiga inhibitor	Pf growth 48h	CHX counter
OC1(c2ccc(Br)cc2)CN(c2ccccc2)C2=[N+]1CCS2 (stereo not drawn)	?	?	?	0	?	0
Cc1ccc2[nH]c3nc(SCC#N)nnc3c2c1	0	?	?	0	0	0
Cc1ccc(CNC(=O)C2CCCN(c3cnccn3)C2)cc1 (stereo not drawn)	?	-	-	0	0	0
CC(C)Nc1nc(-c2ccccc2)nc(-n2ccnc2)n1	0	0	?	0	2.3µM	0
C=CCOC(=O)c1sc(NC(=O)c2ccco2)nc1C	0	?	0	128	0	28
Cc1ccc2c(c1)c1nnc(SCC(=O)NC3CC3)nc1n2C	?	-	-	0	0	0
COc1ccc(-c2nnn(Cc3ccccc3F)n2)cc1	0	0	0	96	0	49
O=C(NC1CCCCC1)C(c1cccnc1)N(CCc1ccccc1)C(=O)Cc1cccs1 (stereo not drawn)	0	0	0	0	13µM	0
O=C(O)CCCNC(=O)/C(=C\c1ccc(Cl)cc1)NC(=O)c1ccc(Br)cc1	0	0	0	0	0	0
O=c1cc(-c2cccs2)oc2ccc(Cl)cc12	0	?	0	58.5	0	37.4
Cc1cc(C(=O)COC(=O)c2ccc(O)cc2)c(C)n1CC1CCCO1 (stereo not drawn)	0	-	?	107	0	59
COc1ccc(C)cc1NC(=O)CO/N=C(\N)CC(=O)NC1CCCCC1	?	0	0	-	?	-
CCOC(=O)c1c(C)n(C)c2ccc(OCC(O)CN(CC)CC)cc12 (stereo not drawn)	5.9µM	-	-	0	-	0
Cc1cc2c(s1)c1cnn(Cc3cccc(Cn4ncc5c6sc(C)cc6n(C)c5c4=O)c3F)c(=O)c1n2C	-	-	-	0	-	0
N#Cc1cc2cc3c(cc2nc1SCC(=O)N1CCOCC1)OCO3	?	0	0	83	0	28
COc1ccc(C2CC(=O)N(C)c3ccccc3S2)cc1OC (stereo not drawn)	?	0	0	149	0	57
Cc1ccc(OCc2nc(C#N)c(NCCCn3ccnc3)o2)cc1	-	0	0	0	0	0
c1ccc(-c2n[nH]c(-c3ccccc3)c2-c2nc3ccccc3[nH]2)cc1	0	0	0	0	0	0
Nc1nsc2ccccc12	0	?	?	0	?	24
c1ccc2c(c1)oc1c(NCc3ccc4c(c3)OCO4)ncnc12	0	0	?	0	0	0
COc1ccc(-n2ccnc2CN2CCN(C3CCCC3)C(CCO)C2)cc1 (stereo not drawn)	0	-	-	0	0	0
Cn1ncc(Cl)c(Oc2ccc(Cl)cc2)c1=O	0	?	?	0	0	0
Cc1cccc(Nc2ncc3c(n2)CC(c2ccco2)CC3=O)c1 (stereo not drawn)	0	?	0	0	0	15
Cc1ccc(-c2ccc([C@H]3[C@@H]4C=CCC[C@@]4(C)C(=O)N3Cc3ccccc3)c(F)c2)cc1	13µM	-	-	0	?	0
CCOC(=O)C1=C(COC(=O)/C=C/c2ccc(OC)c(OC)c2)NC(=O)NC1C (stereo not drawn)	0	0	0	-	?	-
SMILES	Pf growth 96h	Lassa entry inh	Marburg entry inh	Shiga inhibitor	Pf growth 48h	CHX counter
COc1ccc(N2CCN(Cc3cc(=O)oc4ccc(OC)cc34)CC2)cc1	-	0	0	-	-	-
O=C(Nc1nc2ccccc2s1)C1CCCO1 (stereo not drawn)	0	?	?	89	-	47
CC(=O)Nc1cccc(NC(=O)CS(=O)(=O)c2cn(CC(=O)N(C(C)C)C(C)C)c3ccccc23)c1	11.7µM	-	-	0	?	0
O=C(Nc1ccccc1N1CCCC1)C1CCN(S(=O)(=O)c2ccccc2)CC1	0	0	0	-	0	-
CC1(C)OC(=O)C(=CNC(CCC(N)=O)C(=O)O)C(=O)O1 (stereo not drawn)	0	0	?	0	0	0
CCOCCOC(=O)CCSc1n[nH]c(=O)[nH]c1=O	10µM	0	0	0	0	0
COc1cccc(C(=O)N2CCCC(c3nc(-c4cccs4)no3)C2)c1 (stereo not drawn)	9.28µM	0	0	0	0	0
O=CN(/C=C1\Sc2ccccc2C1=O)Cc1ccccc1	-	0	0	67.2	0	40.0
